# Reference: PubChem BioAssay AID602332 (National Center for Advancing Translational Sciences (NCATS), 2012)
# Values joined by “and” are separate entries in the source; they are usually repeats but may differ in a detail not shown here. Identical values can stand only once. About 75 (0.02%) of roughly 420,000 compounds were called active. This is one part of a sample in which actives are shown more often than they occur. Where a structure was tested more than once in an assay, its records may differ in their call. A number with no mark means an inactive call. Calls come from the whole dose curve; as a rule, active = well fitted activation curve with a large enough effect; inconclusive = small, poorly fitted or top-dose-only effect; inactive = no such curve, though single readings can be large or run the other way.
# Test: qHTS for Inducers of the Endoplasmic Reticulum Stress Response (ERSR) in Human Glioma: qHTS; note: nearly all actives have a fitted effect of over 35% in size; for activation: % of control where 0% means no effect
# Conditions: U87-MG GRP78 promoter luciferase reporter, 16 h; activation: hits give high values
# Procedure, shortened: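 Stably transfected U87-MG glioma cells carrying a GRP78-based luciferase sensor; 16 h compound incubation. Luminescence end-point read 10 min after Bright-Glo addition at room temperature.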
# Potency is the fitted concentration of half-maximal effect.
SMILES,activation,Potency
CC(=O)Oc1c2c(c3c(c1CC=C(C)C)O[C@@]14C(=CC5CC1C(C)(C)OC4(C/C=C(\C)C(=O)O)C5=O)C3=O)OC(C)(CCC=C(C)C)C=C2 (stereo partly specified),-12.4%,–
N#C/C(=C\c1ccc(O)c(O)c1)C(N)=O,-0.645% and -1.72%,–
CC1O[C@@H](Oc2c(-c3ccc(O)c(O)c3)oc3cc(O)cc(O)c3c2=O)C(O)C(O)C1O (stereo partly specified),-2.63%,–
c1ccc2c(Nc3ccncc3)nc(-c3ccc4c(c3)OCO4)nc2c1,-6.62%,–
COc1cc(=O)n2c(c1C(=O)NCc1ccco1)CCN(Cc1ccccc1)CC2,-4.45%,–
C=CCOC(=O)C(C(C)=O)C(NC(=O)OC)c1ccccc1 (stereo unspecified),-3.7%,–
Cn1c(=O)c(CCc2ccccc2)nc2cnc(Nc3ccccc3)nc21,-3.93%,–
COc1cc(C)c(CN2CCc3nnc(C(C)NC(=O)c4cccnc4)n3CC2)cc1C (stereo unspecified),-0.402%,–
C=C1/C(=C\C=C2\CCCC3(C)C2CCC3C(C)/C=C/C(O)C2CC2)CC(O)CC1O (stereo unspecified),-9.49%,–
CCc1noc(C)c1C(=O)NCCN1Cc2cc(OC)ccc2OC(CC)C1 (stereo unspecified),-4.48%,–
N#C/C(=C\c1ccc(O)c(O)c1)C(=O)NCc1ccccc1,7.31% and 13.4% and 3.72%,25.1 µM (active)
C=C(C)C1CC=C(CO)CC1 (stereo unspecified),-1.71%,–
CC(C)[C@@H](OCc1ccccc1)[C@H](C)/C=N\OC[C@@H](C)[C@H](OCc1ccccc1)C(C)C,-2.4%,–
O=C(CN1Cc2ccccc2OC(c2ccccc2)C1)N1CCCCC1c1cccnc1 (stereo unspecified),0.385%,–
COc1ccc(-n2c(CNC(=O)c3cc(C(F)(F)F)ccc3Cl)nnc2SC)cc1,-6.93%,–
CN(C)c1ccc(/C=C/c2sc3ccccc3[n+]2C)cc1,-8.55%,–
COc1ccccc1-c1ccc(C(=O)N(C)C(C)c2ccon2)c(N2CCN(c3ccccc3F)CC2)n1 (stereo unspecified),-4.71%,–
Cc1ccc(/C=C(\C#N)C(=O)Nc2cc(C)ccc2C)cc1,-3.56%,–
Cc1cc(C)cc(C#CC2C=CC(Oc3ccc(C4CCCC4)cc3)C(CO)O2)c1 (stereo unspecified),-1.34%,–
CC(C)C(=O)NC(C)c1nnc2n1CCN(Cc1cccc3ncccc13)CC2 (stereo unspecified),-2.92%,–
COC(=O)[C@@H]1CC[C@H](C)[C@@H](c2ccc(C)cc2)N1C(=O)c1ccc(/C=N\OC[C@@H](O)COCc2ccco2)cc1,3.64%,–
Cc1ccc(C(=O)Nc2cccc(-c3nc(CNC(=O)c4ccccc4-n4cccn4)c(C)o3)c2)s1,-4.42%,–
CCCN(CC)[C@@H](CC)C(=O)Nc1c(C)cccc1C,-4.31%,–

SMILES,activation,Potency
COc1ccc2c(c1)CCc1cnc(-n3ncc(C(=O)NCc4cccnc4)c3C3CC3)nc1-2,-2.79%,–
COc1ccccc1C(=O)N[C@@H]1c2ccccc2C2(CCN(Cc3nc(C(C)C)cs3)CC2)[C@H]1O,-7.22%,–
CC[C@H](C)[C@H](NC(=O)[C@@H](N)CCC(=O)O)C(=O)N[C@@H](CC(C)C)C(=O)N[C@@H](CC(=O)O)C(=O)N[C@H](C(=O)N1CCC[C@H]1C(=O)N[C@@H](CO)C(=O)N[C@H](C(=O)O)[C@@H](C)O)C(C)C,-2.27%,–
Cc1cnc(-n2ncc(C(=O)N3CCN(C(C)C)CC3)c2-c2ccco2)nc1-c1ccc(F)cc1,-4.71%,–
O=C1OCCC=C1[C@@H](O)CCc1ccccc1,3.05%,–
COc1ccc(C(=O)N2CCC3(CCCN(C(c4ccccc4)c4ccccc4)C3)CC2)cc1,-2.87%,–
COc1cc(=O)n2c(c1C(=O)N(C)Cc1nonc1C)CCN(C(=O)c1ccc(C)cc1C)CC2,-4.93%,–
O=C(NCC1(N2CCCCC2)CCCCC1)c1ccc(NS(=O)(=O)c2ccc(F)cc2)cc1,-3.09%,–
COc1cc(=O)n2c(c1C(=O)NC(C)c1ccco1)CCN(Cc1cc(C)cc(C)c1)CC2 (stereo unspecified),-3.17%,–
COc1ccccc1-c1ccnc(-n2ncc(C(=O)NCCc3ccncc3)c2C)n1,-0.593%,–
Cc1cccc(CNc2ccnc(-c3cccnc3)n2)c1,6.2%,–
COc1ccc(COC(=O)N/N=C2/C[C@@H](O)[C@@H](O)[C@@H]3[C@@H]4C(=O)N([C@@H](C)c5ccccc5)C(=O)[C@H]4CC[C@@H]23)cc1,-1.75%,–
Cc1c(C(=O)NCC2CCCN(C)C2)cnn1-c1nccc(-c2ccco2)n1 (stereo unspecified),-1.59%,–
CCCCc1nn(-c2ccccc2C(F)(F)F)c(=O)n1Cc1ccc(-c2ccccc2S(=O)(=O)NC(=O)c2sccc2C)cc1,-2.91%,–
COCC1CCCN(Cc2ccc3c(c2)CN(C(=O)c2ccnn2C)CCO3)C1 (stereo unspecified),-2.07%,–
COc1cc(C[C@H]2NCCc3cc(O)c(O)cc32)cc(OC)c1OC,-2.86%,–
O=c1cc(-c2ccc(O)cc2)oc2c(-c3cc(-c4cc(=O)c5c(O)cc(O)cc5o4)ccc3O)c(O)ccc12,-1.39%,–
Cc1ccc(Cn2cnc3c(cnn3C(C)(C)C)c2=O)c(F)c1,-6.82%,–
C[N+](C)(CCOc1ccccc1)Cc1cccs1 (tested in a mixture with another compound),-5.19%,–
CC(C)CN1CCc2nc(-c3ccccc3)c3c(c2C1)COC(C)C3 (stereo unspecified),-2.93%,–
COc1ccc(/C=C/NC(=O)Cc2ccc(OC)c(OC)c2)cc1,0.885% and -3.87%,–
COc1ccc(CN(C)CCn2cc(C(=O)N3CCSCC3)nn2)cc1C,-2.77%,–
